# Results from PMC5540273 (PLoS ONE, 2017).
# Assays:
# Conditions in all cases: concentration: 1 μM,replicates: in singlicate; n = 1
# [1] = tested on: NEK11
# [2] = tested on: NEK1
# [3] = tested on: NEK2
# [4] = tested on: NEK3
# [5] = tested on: NEK4
# [6] = tested on: NEK5
# [7] = tested on: NEK6
# [8] = tested on: NEK7
# [9] = tested on: NEK9
# [10] = tested on: T1, NIK
# T1 construct: gene MAP3K14
# 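Further: KINOMEscan kinase panel screen.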
structure (smiles),measurement,setting,value
COC(=O)c1cccc(NC(=O)NC2CCN(c3ccnc(NCc4ccc(F)cc4)n3)CC2)c1 [GSK1379860],%Inh,[1],7%
same,%Inh,[2],0%
same,%Inh,[3],0%
same,%Inh,[4],0%
same,%Inh,[5],6%
same,%Inh,[6],0%
same,%Inh,[7],0%
same,%Inh,[8],4%
same,%Inh,[9],0%
same,%Inh,[10],8%
CCn1c(-c2nonc2N)nc2cncc(Br)c21 [SB-738004],%Inh,[1],40%
same,%Inh,[2],0%
same,%Inh,[3],0%
same,%Inh,[4],19%
same,%Inh,[5],0%
same,%Inh,[6],10%
same,%Inh,[7],19%
same,%Inh,[8],0%
same,%Inh,[9],11%
same,%Inh,[10],79%
O=C(NCC1CC1)c1ccc(-c2cc(C(=O)NC3CC3)ccc2F)cc1 [GW810445],%Inh,[1],0%
same,%Inh,[2],3%
same,%Inh,[3],0%
same,%Inh,[4],0%
same,%Inh,[5],0%
same,%Inh,[6],0%
same,%Inh,[7],0%
same,%Inh,[8],0%
same,%Inh,[9],0%
same,%Inh,[10],0%
Cn1ccc2ncnc(Oc3ccc(NC(=O)Nc4cnn(C(C)(C)C)c4)c(Cl)c3)c21,%Inh,[1],0%
same,%Inh,[2],0%
same,%Inh,[3],0%
same,%Inh,[4],12%
same,%Inh,[5],0%
same,%Inh,[6],6%
same,%Inh,[7],2%
same,%Inh,[8],0%
same,%Inh,[9],0%
same,%Inh,[10],0%
Cc1cccc2c(-c3ccncc3)c(-c3ccc(F)cc3)nn12.Cl [GW461487],%Inh,[1],4%
same,%Inh,[2],0%
same,%Inh,[3],0%
same,%Inh,[4],0%
same,%Inh,[5],0%
same,%Inh,[6],16%
same,%Inh,[7],0%
same,%Inh,[8],0%
same,%Inh,[9],15%
same,%Inh,[10],10%
COC(=O)c1cccc(NC(=O)NC2CCN(c3ccnc(Nc4cc(OC)c(OC)c(OC)c4)n3)C2)c1 (stereo not drawn) [GSK1379767],%Inh,[1],0%
same,%Inh,[2],52%
same,%Inh,[3],22%
same,%Inh,[4],17%
same,%Inh,[5],0%
same,%Inh,[6],100%
same,%Inh,[7],0%
same,%Inh,[8],37%
same,%Inh,[9],26%
same,%Inh,[10],32%
Cn1ccc2ncnc(Oc3ccc(NC(=O)Nc4cccc(C(F)(F)F)c4)c(F)c3)c21,%Inh,[1],0%
same,%Inh,[2],0%
same,%Inh,[3],15%
same,%Inh,[4],17%
same,%Inh,[5],0%
same,%Inh,[6],7%
same,%Inh,[7],27%
same,%Inh,[8],0%
same,%Inh,[9],0%
same,%Inh,[10],0%
Cn1ccc2ncnc(Oc3ccc(NC(=O)Nc4cncc(C(F)(F)F)c4)c(Cl)c3)c21,%Inh,[1],0%
same,%Inh,[2],0%
same,%Inh,[3],0%
same,%Inh,[4],13%
same,%Inh,[5],0%
same,%Inh,[6],0%
same,%Inh,[7],0%
same,%Inh,[8],0%
same,%Inh,[9],0%
same,%Inh,[10],0%
COc1cc(Nc2nccc(N3CCC(NC(=O)c4cccc(C#N)c4)C3)n2)cc(OC)c1OC (stereo not drawn) [GSK1379751],%Inh,[1],0%
same,%Inh,[2],33%
same,%Inh,[3],13%
same,%Inh,[4],34%
same,%Inh,[5],2%
same,%Inh,[6],97.1%
same,%Inh,[7],33%
same,%Inh,[8],11%
same,%Inh,[9],0%
same,%Inh,[10],27%
C[C@@H]1CNc2c(sc3ccc4nc(-c5ccc(O)cc5)ccc4c23)C(=O)N1,%Inh,[1],0%
same,%Inh,[2],0%
same,%Inh,[3],0%
same,%Inh,[4],20%
same,%Inh,[5],0%
same,%Inh,[6],0%
same,%Inh,[7],38%
same,%Inh,[8],11%
same,%Inh,[9],8%
same,%Inh,[10],84%
Cc1cccc(-c2nc(Nc3ccncc3)c3sccc3n2)n1 [GW869641],%Inh,[1],31%
same,%Inh,[2],0%
same,%Inh,[3],5%
same,%Inh,[4],10%
same,%Inh,[5],14%
same,%Inh,[6],4%
same,%Inh,[7],16%
same,%Inh,[8],3%
same,%Inh,[9],14%
same,%Inh,[10],0%
COc1cc2ncn(-c3cc(OCC4CCCCC4)c(C(N)=O)s3)c2cc1OC [GSK204559],%Inh,[1],0%
same,%Inh,[2],12%
same,%Inh,[3],40%
same,%Inh,[4],0%
same,%Inh,[5],10%
same,%Inh,[6],9%
same,%Inh,[7],0%
same,%Inh,[8],21%
same,%Inh,[9],33%
same,%Inh,[10],16%
CN(c1ccccc1CNc1nc(Nc2ccc3c(c2)CC(=O)N3)ncc1C(F)(F)F)S(C)(=O)=O,%Inh,[1],0%
same,%Inh,[2],0%
same,%Inh,[3],0%
same,%Inh,[4],32%
same,%Inh,[5],0%
same,%Inh,[6],0%
same,%Inh,[7],26%
same,%Inh,[8],64%
same,%Inh,[9],53%
same,%Inh,[10],0%
Cl.c1ccc(Oc2ccc(Nc3ccnc4cc(-c5ccc(CN6CCNCC6)o5)ccc34)cc2)nc1 [GW567142],%Inh,[1],0%
same,%Inh,[2],0%
same,%Inh,[3],6%
same,%Inh,[4],2%
same,%Inh,[5],0%
same,%Inh,[6],0%
same,%Inh,[7],0%
same,%Inh,[8],5%
same,%Inh,[9],17%
same,%Inh,[10],7%
COC(=O)Nc1nc2cc(Oc3ccc(NC(=O)Nc4cc(C(F)(F)F)ccc4Cl)cc3)ccc2[nH]1.Cl [GW697465],%Inh,[1],29%
same,%Inh,[2],0%
same,%Inh,[3],0%
same,%Inh,[4],0%
same,%Inh,[5],3%
same,%Inh,[6],0%
same,%Inh,[7],0%
same,%Inh,[8],0%
same,%Inh,[9],28%
same,%Inh,[10],0%
CSc1nccc(-c2c(-c3ccc(F)cc3)ncn2CCCN2CCOCC2)n1.Cl [SB-217146],%Inh,[1],0%
same,%Inh,[2],0%
same,%Inh,[3],0%
same,%Inh,[4],38%
same,%Inh,[5],0%
same,%Inh,[6],0%
same,%Inh,[7],0%
same,%Inh,[8],8%
same,%Inh,[9],0%
same,%Inh,[10],33%
NC(=O)c1ccc(-c2cc3ncnc(SCC(=O)O)c3s2)cc1,%Inh,[1],0%
same,%Inh,[2],0%
same,%Inh,[3],0%
same,%Inh,[4],35%
same,%Inh,[5],0%
same,%Inh,[6],0%
same,%Inh,[7],7%
same,%Inh,[8],0%
same,%Inh,[9],0%
same,%Inh,[10],0%
c1ccc(Oc2ccc(Nc3ccnc4ccc(-c5ccccn5)cc34)cc2)cc1 [GW407034],%Inh,[1],0%
same,%Inh,[2],0%
same,%Inh,[3],0%
same,%Inh,[4],9%
same,%Inh,[5],28%
same,%Inh,[6],0%
same,%Inh,[7],1%
same,%Inh,[8],0%
same,%Inh,[9],0%
same,%Inh,[10],9%
Cn1ccc2ncnc(Oc3ccc(NC(=O)Nc4ccnc(C(F)(F)F)c4)c(Cl)c3)c21,%Inh,[1],0%
same,%Inh,[2],0%
same,%Inh,[3],0%
same,%Inh,[4],11%
same,%Inh,[5],0%
same,%Inh,[6],0%
same,%Inh,[7],0%
same,%Inh,[8],0%
same,%Inh,[9],5%
same,%Inh,[10],0%
OCCn1cc(-c2cnc3nnn(Cc4ccc5ncccc5c4)c3n2)cn1,%Inh,[1],0%
same,%Inh,[2],0%
same,%Inh,[3],6%
same,%Inh,[4],32%
same,%Inh,[5],0%
same,%Inh,[6],0%
same,%Inh,[7],0%
same,%Inh,[8],8%
same,%Inh,[9],0%
same,%Inh,[10],15%
Cc1ccc2c(-c3ccnc(Nc4ccc(C(F)(F)F)cc4)n3)cnn2n1 [GW819776],%Inh,[1],0%
same,%Inh,[2],0%
same,%Inh,[3],0%
same,%Inh,[4],78%
same,%Inh,[5],9%
same,%Inh,[6],84%
same,%Inh,[7],0%
same,%Inh,[8],2%
same,%Inh,[9],6%
same,%Inh,[10],10%
Cn1cc(-c2cccc3c(N)c(C(N)=O)nnc23)cn1,%Inh,[1],0%
same,%Inh,[2],0%
same,%Inh,[3],15%
same,%Inh,[4],22%
same,%Inh,[5],16%
same,%Inh,[6],6%
same,%Inh,[7],5%
same,%Inh,[8],0%
same,%Inh,[9],0%
same,%Inh,[10],21%
COc1ccc(Nc2nccc(N3CCC(NC(=O)c4cccc(C#N)c4)C3)n2)cc1 (stereo not drawn) [GSK1379730],%Inh,[1],0%
same,%Inh,[2],0%
same,%Inh,[3],0%
same,%Inh,[4],0%
same,%Inh,[5],3%
same,%Inh,[6],12%
same,%Inh,[7],30%
same,%Inh,[8],0%
same,%Inh,[9],0%
same,%Inh,[10],0%
CC(C)c1nc(-c2cccc(NS(=O)(=O)c3ccccc3)c2)c(-c2ccnc(Nc3ccc4c(c3)CN(C)CC4)n2)s1 [GSK1649598],%Inh,[1],97.7%
same,%Inh,[2],14%
same,%Inh,[3],34%
same,%Inh,[4],27%
same,%Inh,[5],18%
same,%Inh,[6],0%
same,%Inh,[7],0%
same,%Inh,[8],0%
same,%Inh,[9],51%
same,%Inh,[10],3%
C[C@@H](Oc1cc(-n2cnc3cc(-c4ccncc4)ccc32)sc1C(N)=O)c1ccccc1Cl [GSK479719],%Inh,[1],0%
same,%Inh,[2],66%
same,%Inh,[3],96.5%
same,%Inh,[4],5%
same,%Inh,[5],21%
same,%Inh,[6],82%
same,%Inh,[7],0%
same,%Inh,[8],12%
same,%Inh,[9],62%
same,%Inh,[10],0%
CCNCC(Cc1ccccc1)NC(=O)c1cc(Br)c(-c2ccnc3[nH]ccc23)s1.Cl.Cl (stereo not drawn) [GSK1383280],%Inh,[1],0%
same,%Inh,[2],79%
same,%Inh,[3],18%
same,%Inh,[4],17%
same,%Inh,[5],0%
same,%Inh,[6],79%
same,%Inh,[7],0%
same,%Inh,[8],0%
same,%Inh,[9],10%
same,%Inh,[10],0%
C[C@@H]1CNc2c(sc3ccc4nc(-c5ccncc5)ccc4c23)C(=O)N1,%Inh,[1],0%
same,%Inh,[2],0%
same,%Inh,[3],0%
same,%Inh,[4],30%
same,%Inh,[5],0%
same,%Inh,[6],0%
same,%Inh,[7],3%
same,%Inh,[8],5%
same,%Inh,[9],0%
same,%Inh,[10],90.3%
N#Cc1cccc(C(=O)NC2CCN(c3ccnc(Nc4ccc(F)cc4)n3)C2)c1 (stereo not drawn) [GSK1379708],%Inh,[1],3%
same,%Inh,[2],0%
same,%Inh,[3],0%
same,%Inh,[4],7%
same,%Inh,[5],11%
same,%Inh,[6],5%
same,%Inh,[7],12%
same,%Inh,[8],0%
same,%Inh,[9],0%
same,%Inh,[10],13%
CC(=O)c1c(-c2ccncc2)[nH]c(-c2ccncc2)c1C [GW493036],%Inh,[1],0%
same,%Inh,[2],0%
same,%Inh,[3],0%
same,%Inh,[4],47%
same,%Inh,[5],4%
same,%Inh,[6],19%
same,%Inh,[7],0%
same,%Inh,[8],0%
same,%Inh,[9],27%
same,%Inh,[10],28%
Nc1nccc(-c2ccc3c(N)n[nH]c3c2)n1 [GSK1034945],%Inh,[1],0%
same,%Inh,[2],0%
same,%Inh,[3],3%
same,%Inh,[4],9%
same,%Inh,[5],0%
same,%Inh,[6],4%
same,%Inh,[7],0%
same,%Inh,[8],3%
same,%Inh,[9],10%
same,%Inh,[10],0%
CC(C)S(=O)(=O)N1CCN(Cc2ccc3c(c2)nc(NC(=O)c2ccsc2)n3C[C@H](O)c2ccccc2)CC1 [GW635815],%Inh,[1],1%
same,%Inh,[2],0%
same,%Inh,[3],0%
same,%Inh,[4],0%
same,%Inh,[5],9%
same,%Inh,[6],8%
same,%Inh,[7],0%
same,%Inh,[8],0%
same,%Inh,[9],1%
same,%Inh,[10],9%
Cc1n[nH]c2cc(Nc3ccnc(Nc4cccc(CN5CCOCC5)c4)n3)ccc12 [GW682569],%Inh,[1],17%
same,%Inh,[2],2%
same,%Inh,[3],0%
same,%Inh,[4],20%
same,%Inh,[5],0%
same,%Inh,[6],29%
same,%Inh,[7],0%
same,%Inh,[8],0%
same,%Inh,[9],15%
same,%Inh,[10],0%
C[C@@H](Oc1cc(-n2cnc3cc(-c4cnn(C)c4)ccc32)sc1C(N)=O)c1ccccc1Cl [GSK580432],%Inh,[1],0%
same,%Inh,[2],88%
same,%Inh,[3],99.2%
same,%Inh,[4],0%
same,%Inh,[5],0%
same,%Inh,[6],99.7%
same,%Inh,[7],41%
same,%Inh,[8],71%
same,%Inh,[9],81%
same,%Inh,[10],7%
